Bioassay records: PubChem, National Center for Advancing Translational Sciences (NCATS)
Hits are enriched below; roughly 2.8% of the tested compounds scored in any of these assays.
D3 ag – D3 dopamine receptor (human) agonism | P35462 | D3R DiscoveRx beta-arrestin cells, luminescence, 90 min | max activation, % | 410,000 compounds, 0.58% hits | AID 652048; in the data active = max activation above about 30%; also: 0% is about no effect
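Agonist-mode cell screen: cells plated at 1500/well and incubated overnight at 37 °C, then exposed to library compounds for 90 min at 37 °C. Detection reagent was added for 30–60 min at room temperature, and luminescence was read.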
PI4K2A inh – blocks human PI4K2A kinase activity; 420,000 compounds, 0.13% hits; Q9BTU6; purified PI4K2A, ADP-Glo luminescence, 1 h; hits give low values; activity change, negative = inhibition, % at 76.9 µM; AID 1346378; in the data active = activity change below about -50%; inconclusive = mostly about -30% to -49%;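 also: -100% = wells without enzyme as full effect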
Target sequence (Q9BTU6 whole entry, looked up): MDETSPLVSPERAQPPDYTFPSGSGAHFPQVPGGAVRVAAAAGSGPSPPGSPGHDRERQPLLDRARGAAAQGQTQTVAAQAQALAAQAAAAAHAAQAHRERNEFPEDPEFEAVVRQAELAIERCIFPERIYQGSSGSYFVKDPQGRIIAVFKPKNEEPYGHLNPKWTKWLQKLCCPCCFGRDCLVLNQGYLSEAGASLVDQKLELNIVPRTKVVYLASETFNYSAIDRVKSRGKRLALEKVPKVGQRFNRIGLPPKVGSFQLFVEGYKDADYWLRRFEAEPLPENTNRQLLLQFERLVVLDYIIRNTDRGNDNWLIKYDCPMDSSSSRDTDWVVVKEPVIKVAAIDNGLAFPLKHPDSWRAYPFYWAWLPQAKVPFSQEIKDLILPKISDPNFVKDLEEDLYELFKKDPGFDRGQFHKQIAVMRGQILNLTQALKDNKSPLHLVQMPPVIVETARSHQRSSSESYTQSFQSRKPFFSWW
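PI4K2A activity was measured by ADP-Glo luminescence: enzyme (4 ug/mL stock) and phosphatidylinositol (1.2 mM stock) in Tris pH 7.5/MgCl2/EGTA/Triton X-100 buffer were reacted with ATP (300 microM stock) for one hour at ambient temperature.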
LDHA inh – blocks human lactate dehydrogenase A | activity change, % (values are at about 110 or 230 µM) | purified LDHA, NADH/diaphorase-resazurin fluorescence; hits give low values | 480,000 compounds, 0.15% hits; in the data active = activity change below about -30%; inconclusive = mostly about -25% to -30%;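 also: plate controls were DMSO wells for no effect and wells without enzyme for full effect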
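LDH5 2 nM; NADH 0.06 mM, pyruvate 0.2 mM; 200 mM Tris pH 7.4, EDTA, Tween-20; 5 min RT. Detection: diaphorase 0.133 mg/mL + resazurin 37 µM, fluorescence ex540/em590 at 0 and 20 min; normalized to enzyme-free and DMSO wells.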
Akt phos inh – blocks phosphorylation of Akt | Neuro2A IGF-stimulated pAkt S473 HTRF, 20 min; hits give low values | 360,000 compounds, 0.32% hits | AID 651550 | activity change, % for hits at 50 µM; in the data active = activity change below about -80%; inconclusive = mostly about -51% to -80%; also: % is scaled to controls: 0 for no effect and ±100 for the full control effect
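Neuro2A cells (4,500/well, DMEM with 0.5% FBS) were treated with compound at a single 50 µM final concentration, stimulated with 6 nM IGF for 20 min at 37 °C, and lysed. Phospho-Akt Ser473 was read by HTRF as 665/615 ratio ×10^4.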
DRD3 antagonist – blocks the human D3 dopamine receptor. P35462. D3R cells, DiscoveRx beta-arrestin luminescence, antagonist mode; hits give low values. max response, negative = inhibition, %. 360,000 compounds, 2.5% hits; in the data active = max response below about -50%; inconclusive = no clear call, values can overlap the other calls; also: % is scaled to controls: 0 for no effect and ±100 for the full control effect
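Cells expressing the human receptor were seeded at 1500 cells/well, incubated overnight at 37 degrees C in 5% CO2, then exposed to library compounds with dopamine controls for 90 minutes at 37 degrees C before luminescent detection.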
RGS4 inh – human RGS4 inhibition | P49798 | Transcreener GDP fluorescence polarization, RGS4-accelerated GTP hydrolysis | Potency, µM (titrated, usually from 114 µM), for the others: at the highest dose activity change, negative = inhibition, most hits filed as inhibitors | 390,000 compounds, 0.039% hits | AID 504845; active = well fitted inhibition curve with a large enough effect; inconclusive = small, poorly fitted or top-dose-only effect; inactive = no such curve, though single readings can be large or run the other way; also: potency is read from the fitted curve at half-maximal effect; % is scaled to controls: 0 for no effect and ±100 for the full control effect; nearly all actives have a fitted effect of over 75% in size
Target sequence (P49798 whole entry, looked up): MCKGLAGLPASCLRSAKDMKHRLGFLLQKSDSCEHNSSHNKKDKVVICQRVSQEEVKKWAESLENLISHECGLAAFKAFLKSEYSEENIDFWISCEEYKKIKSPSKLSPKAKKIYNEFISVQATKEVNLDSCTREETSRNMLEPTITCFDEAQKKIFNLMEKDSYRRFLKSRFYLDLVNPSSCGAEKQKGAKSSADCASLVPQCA
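MLSMR compounds (23 nl, pin-transferred) preincubated 10 min at room temperature with a 500nM (2x) first reagent, then RGS4 at 900nM (2x) plus Transcreener GDP mix added; fluorescence polarization (620/688 nm) read before and after 90 min at 30 °C.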
* = called active by the depositor; ! = not confirmed by another sample; [ ] = dose if it differs, or a comment.

Screening COCCC(=O)N1CCCC(C(=O)c2ccccc2SC)C1 (centres undefined) returned D3 ag -6.4, PI4K2A inh 1.8, LDHA inh -1.2, Akt phos inh inactive, DRD3 antagonist -58.8* and RGS4 inh -35.5%.
For Cc1cccc(CN2CCCC(C(=O)N3CCc4ccccc4C3)C2)c1 (centres undefined) the results were D3 ag 1.3, PI4K2A inh 2.3, LDHA inh 0.0, DRD3 antagonist 45.3 and RGS4 inh 17.8%.
O=C(CN1CCN(S(=O)(=O)c2ccccc2)CC1)Nc1ccc2c(c1)CCC2 was read as D3 ag -25.2, PI4K2A inh 0.3, LDHA inh -12.3, Akt phos inh inactive, DRD3 antagonist -53.1* and RGS4 inh 3.1%.
`O=c1[nH]c(=S)[nH]c2c1C(c1cccc(C(F)(F)F)c1)OC(CCc1ccccc1)C2` (centres undefined) gave D3 ag -6.1, PI4K2A inh -5.5, LDHA inh -1.2, Akt phos inh inactive and DRD3 antagonist -71.3*.
For O=C(Nc1ccccc1Cl)C(Cl)C(=O)c1ccccc1 (centres undefined) the results were D3 ag -12.9, PI4K2A inh -4.1, LDHA inh -7.5, Akt phos inh inactive, DRD3 antagonist -25.1 and RGS4 inh -16.1%.
Screening CCc1sc(Nc2ccc(Cl)cc2)nc1-c1cc2cccc(OC)c2oc1=O returned D3 ag 13.9, PI4K2A inh 0.3, LDHA inh 5.5 and RGS4 inh -15.9%.
For CC1=NN(c2cccc(F)c2)C(=O)/C1=C/c1ccc(N(C)C)cc1 the results were D3 ag -1.3, PI4K2A inh -8.1, LDHA inh -7.0, Akt phos inh inactive, DRD3 antagonist 0.4 and RGS4 inh -1.0%.
`Cc1cccc(C)c1NC(=O)CSc1nnnn1-c1ccc(C(=O)O)cc1` gave D3 ag 2.2, PI4K2A inh -8.7, LDHA inh -9.3, Akt phos inh inactive, DRD3 antagonist -79.1* and RGS4 inh -27.1%.
Screening COc1ccc(CN2CCC(N3CC(C)OC(C)C3)CC2)c(OC)c1 (centres undefined) returned D3 ag -1.6, PI4K2A inh -2.7, LDHA inh -32.0*, Akt phos inh inactive, DRD3 antagonist -16.6 and RGS4 inh 11.5%.
Screening NC(=O)CCN1CCN(CCOC2Cc3cc(Cl)ccc3Sc3ccccc32)CC1 (centres undefined) returned D3 ag -6.4, PI4K2A inh 1.6, LDHA inh -2.3, Akt phos inh inactive, DRD3 antagonist -85.8* and RGS4 inh 6.9%.
CC1=CC(=O)C(Sc2ccc(C)cc2)=CC1=O was read as D3 ag -12.5, PI4K2A inh 2.8, LDHA inh 48.8, Akt phos inh inactive and DRD3 antagonist -91.7*.
For CC(C)C(Br)C(=O)Nc1cc(Cl)ccc1Cl (centres undefined) the results were LDHA inh -14.9.
CC(C(=O)N1CCCCC1)N(C)CC(=O)Nc1ccc(Cl)c(C(F)(F)F)c1 (centres undefined) was read as LDHA inh 8.0.
Screening CCOC(=O)C1CCN(Cc2ccc(OCc3ccccc3)cc2)CC1 returned D3 ag -11.1, PI4K2A inh 7.6, LDHA inh -12.7, Akt phos inh inactive, DRD3 antagonist -18.7 and RGS4 inh -17.0%.
COc1ccc(NC(=O)c2nc(S(=O)(=O)Cc3ccccc3)ncc2Cl)cc1 was read as LDHA inh 8.2.
Screening Oc1ccc(N2CCN(CC(O)c3ccccc3)CC2)cc1 (centres undefined) returned D3 ag -1.5, PI4K2A inh -2.8, LDHA inh 40.2, Akt phos inh inactive, DRD3 antagonist 2.2 and RGS4 inh inconclusive.
CCOC(=O)c1ccc(NC(=O)Cn2ncc(Cl)c(Cl)c2=O)cc1 was read as D3 ag -6.3, PI4K2A inh -15.5, LDHA inh -0.1, Akt phos inh inactive, DRD3 antagonist inconclusive and RGS4 inh -44.7%.
For O=C(C1CCN(S(=O)(=O)Cc2c(F)cccc2Cl)CC1)N1CCCC1 the results were LDHA inh 0.1.
`O=C(O)c1cc2ccc(OCc3ccccc3)cc2[nH]1` gave LDHA inh 11.5.
For O=C(c1ccc(Cl)cc1Cl)N(CCS(=O)(=O)N1CCCCC1)Cc1ccncc1 the results were LDHA inh 0.1.
`CC(C)(C)CC(C)(C)NC(=O)c1ccc(C#N)cc1` gave LDHA inh 7.9.
For COC(=O)C1=C(C(=O)OC)SC(=C(Cl)C(=S)Sc2ccccn2)S1 the results were LDHA inh 4.7.
Screening CC1=CC(=O)C=C(C)C1=NOC(=O)c1cccc([N+](=O)[O-])c1 returned D3 ag 8.0, PI4K2A inh -2.3, LDHA inh 22.4, Akt phos inh inactive, DRD3 antagonist -82.5* and RGS4 inh 1.0%.
For O=Nc1c(O)n(Cc2ccc(Cl)cc2Cl)c2ccccc12 the results were D3 ag 1.3, PI4K2A inh -0.3, LDHA inh 6.7, Akt phos inh inactive, DRD3 antagonist -92.3* and RGS4 inh 1.6%.
CCC1CCC(N2CCN(c3ccccc3F)CC2)CC1 (centres undefined) was read as D3 ag -14.8, PI4K2A inh 4.2, LDHA inh -9.4, Akt phos inh inactive, DRD3 antagonist -77.5* and RGS4 inh 2.6%.
`COCOc1cccc(CN2CCC(C)(Oc3cccc(C#N)c3)C2)c1` (centres undefined) gave D3 ag -18.4, PI4K2A inh -7.3, LDHA inh 4.7, Akt phos inh inactive and DRD3 antagonist -50.4*.
`CCCNC(=O)C(=O)NC1CCC(C(C)(C)CC)CC1` (centres undefined) gave LDHA inh 7.3.
COc1cccc2c(SCC(=O)N/N=C/c3ccc(O)c(O)c3)cc(C)nc12 was read as D3 ag 30.6*, PI4K2A inh 1.6, LDHA inh 2.1, Akt phos inh inactive, DRD3 antagonist 4.5 and RGS4 inh -1.5%.
Screening CCN(CC)S(=O)(=O)c1ccc(Cl)c(C(=O)Nc2nncs2)c1 returned D3 ag -3.3, PI4K2A inh -11.5, LDHA inh -0.9, Akt phos inh -102.7%*, DRD3 antagonist -19.7 and RGS4 inh 6.0%.
`Cc1nc2cc(-c3ccccc3)nn2c(C)c1CCC(=O)Nc1ccc(F)cc1` gave LDHA inh -1.1.
For O=C(OCc1ccc([N+](=O)[O-])cc1)C1CC2CCCC(C1)C2=O (centres undefined) the results were LDHA inh 2.2.
